Assay results reported in PubChem BioAssay (NCATS).
Where “and” joins values, the source holds several entries; their conditions need not be identical. Identical values can stand only once. Results filed as inconclusive are left out. Calls of active or inactive are those of the source. Unless noted, the call rests on the fitted dose curve; in most records, active means well fitted curve in the direction sought with a large enough effect; inconclusive means small, poorly fitted or top-dose-only effect, or another doubt; inactive means no such curve, though single readings can be large; an effect the other way counts as inactive or inconclusive.

What was measured:
[1] = target: Peroxisome proliferator-activated receptor gamma (Homo sapiens) (UniProt P37231); test: qHTS assay for small molecule agonists of peroxisome proliferator-activated receptor gamma signaling (AID 588536; active means well fitted curve in the direction sought with a large enough effect in the signal ratio, with a control signal flat, not every such curve was filed as active; the % refers to the signal ratio;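 further: 0% = DMSO basal wells and 100% = rosiglitazone at 2 µM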)
Peroxisome proliferator-activated receptor gamma (Homo sapiens), sequence (P37231 whole entry, looked up): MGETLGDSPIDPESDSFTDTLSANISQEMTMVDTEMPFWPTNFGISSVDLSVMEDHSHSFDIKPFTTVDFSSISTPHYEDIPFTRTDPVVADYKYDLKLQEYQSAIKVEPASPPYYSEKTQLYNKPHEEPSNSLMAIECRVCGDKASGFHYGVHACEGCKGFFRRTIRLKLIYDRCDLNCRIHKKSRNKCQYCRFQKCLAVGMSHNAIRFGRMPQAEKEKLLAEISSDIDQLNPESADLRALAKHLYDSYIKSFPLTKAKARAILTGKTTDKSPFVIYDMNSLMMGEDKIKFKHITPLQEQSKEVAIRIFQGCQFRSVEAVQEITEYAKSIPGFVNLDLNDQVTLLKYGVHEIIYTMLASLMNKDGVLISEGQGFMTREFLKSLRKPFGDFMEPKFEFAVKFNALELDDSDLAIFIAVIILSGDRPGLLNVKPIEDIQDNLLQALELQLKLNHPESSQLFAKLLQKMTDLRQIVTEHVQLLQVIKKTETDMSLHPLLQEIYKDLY
Procedure, shortened: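 This is an agonist-mode beta-lactamase reporter assay in HEK293 PPAR-gamma-UAS-bla cells with 1% charcoal/dextran FBS. Compound titrations ran 16 h at 37 C before CCF4 detection. EC50 and efficacy are Hill fits scaled to 2 uM rosiglitazone (100%) and DMSO basal.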

[2] = target: Retinoic acid receptor RXR-alpha (Homo sapiens) (UniProt P19793); test: qHTS assay for small molecule agonists of retinoid X receptor alpha signaling (AID 588544; calls by dose curve;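 further: 0% = DMSO basal wells and 100% = reference agonist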)
Retinoic acid receptor RXR-alpha (Homo sapiens), sequence (P19793 whole entry, looked up): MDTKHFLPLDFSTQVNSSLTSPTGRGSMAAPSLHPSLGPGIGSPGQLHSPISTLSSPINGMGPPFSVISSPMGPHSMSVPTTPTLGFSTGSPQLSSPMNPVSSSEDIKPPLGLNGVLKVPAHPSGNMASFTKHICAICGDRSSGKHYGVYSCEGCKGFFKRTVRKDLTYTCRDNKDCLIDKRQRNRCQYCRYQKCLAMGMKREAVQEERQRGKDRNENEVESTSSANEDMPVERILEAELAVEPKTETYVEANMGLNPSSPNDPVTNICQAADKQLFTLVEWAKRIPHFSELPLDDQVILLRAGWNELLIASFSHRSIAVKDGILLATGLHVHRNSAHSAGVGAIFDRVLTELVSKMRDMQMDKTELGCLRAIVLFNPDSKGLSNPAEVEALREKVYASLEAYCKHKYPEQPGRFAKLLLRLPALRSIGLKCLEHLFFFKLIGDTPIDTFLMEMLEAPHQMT

[3] = target: ATP-dependent 6-phosphofructokinase (Trypanosoma brucei brucei) (UniProt O15648); test: qHTS Assay to Find Inhibitors of T. brucei phosphofructokinase: hit validation (AID 492961);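 further: luminescence reports ADP formed as PFK phosphorylates fructose-6-phosphate with ATP; on the % scale 0 is the no-effect control and ±100 the full control effect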
ATP-dependent 6-phosphofructokinase (Trypanosoma brucei brucei), sequence (O15648 whole entry, looked up): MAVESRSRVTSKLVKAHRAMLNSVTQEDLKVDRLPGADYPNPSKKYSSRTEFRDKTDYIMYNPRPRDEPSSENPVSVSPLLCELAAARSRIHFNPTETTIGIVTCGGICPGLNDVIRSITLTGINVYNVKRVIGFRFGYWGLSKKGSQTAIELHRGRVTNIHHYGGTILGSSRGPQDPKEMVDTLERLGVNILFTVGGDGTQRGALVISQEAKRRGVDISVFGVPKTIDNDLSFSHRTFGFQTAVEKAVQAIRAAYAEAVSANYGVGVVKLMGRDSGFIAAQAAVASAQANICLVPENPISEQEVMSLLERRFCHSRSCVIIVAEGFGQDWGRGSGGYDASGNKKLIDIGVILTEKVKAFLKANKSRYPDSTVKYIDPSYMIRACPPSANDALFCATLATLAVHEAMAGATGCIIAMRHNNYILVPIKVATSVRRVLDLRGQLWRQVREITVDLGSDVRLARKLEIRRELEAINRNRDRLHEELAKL
Procedure, shortened: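 In this biochemical qHTS validation, titrated compounds were tested against 1.25 nM PFK with 0.1 mM ATP and 0.5 mM F6P. Percent activity came from controls lacking or containing enzyme.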

[4] = qHTS profiling for inhibitors of Plasmodium falciparum proliferation (AID 504749);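 further: 0% = DMSO vehicle and full inhibition = artemisinin control; nearly all actives have a fitted effect of over 60% in size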; conditions: P. falciparum in erythrocytes, SYBR Green DNA, 72 h, at 28.7 µM (top of the series)
Procedure, shortened: (§1)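 SYBR Green fluorescence of parasite DNA, read after lysis and overnight dark incubation, measured growth over 72 h in erythrocyte culture at 0.3% parasitemia and 2.5% hematocrit. Data normalised to DMSO and 0.29 uM artemisinin, with plate-drift correction.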

CP192 = test: as above; conditions: P. falciparum in erythrocytes, SYBR Green DNA, 72 h; series mostly up to 28.7 µM
Procedure, shortened: as §1

CP194 = test: as above; conditions: P. falciparum in erythrocytes, SYBR Green DNA, 72 h; series mostly up to 28.7 µM
Procedure, shortened: as §1

CP201 = test: as above; conditions: P. falciparum in erythrocytes, SYBR Green DNA, 72 h; series mostly up to 28.7 µM
Procedure, shortened: as §1

CP291 = test: as above; conditions: P. falciparum in erythrocytes, SYBR Green DNA, 72 h; series mostly up to 28.7 µM
Procedure, shortened: as §1

CP305 = test: as above; conditions: P. falciparum in erythrocytes, SYBR Green DNA, 72 h; series mostly up to 28.7 µM
Procedure, shortened: as §1

DIV30 = test: as above; conditions: P. falciparum in erythrocytes, SYBR Green DNA, 72 h; series mostly up to 28.7 µM
Procedure, shortened: as §1

W2 = test: as above; conditions: P. falciparum in erythrocytes, SYBR Green DNA, 72 h; series mostly up to 28.7 µM
Procedure, shortened: as §1

[5] = Cell Viability - SK-N-SH (AID 435; calls by dose curve;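 further: potency means the concentration at half of the fitted maximal effect; compound exposure lasted 40 h at 37 °C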); conditions: SK-N-SH neuroblastoma cell viability qHTS
Procedure, shortened: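 Cells seeded at 1500 per well and incubated 5 hr at 37 °C. Compound added, then 40 hr at 37 °C. CellTiter-Glo added, 20 min at room temperature, luminescence read.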

[6] = Cell Viability - NIH 3T3 (AID 541); conditions: NIH 3T3 cell viability, qHTS; activity change, negative = cytotoxicity: at 92.2 µM (top of the series);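 further: cells exposed to compound for 40 hours; plate controls were DMSO alone for no effect and tamoxifen positive control for full effect; nearly all actives have a fitted effect of over 25% in size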
Procedure, shortened: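 Cells seeded at 1000/well, rested 5 hr at 37 °C, then dosed and incubated 40 hr at 37 °C. CellTiter-Glo added, 20 min room temperature, luminescence read. AC50 by Hill fit.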

[7] = qHTS assay to identify small molecules that stimulate interleukin-8 (IL-8) secretion (AID 651758; active means well fitted activation curve with a large enough effect in the signal ratio; the % refers to the signal ratio; further: potency means the concentration at half of the fitted maximal effect; on activation: 0% is about no effect)
Procedure, shortened: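 Secreted IL-8 measured homogeneously by TR-FRET (two labelled anti-IL-8 antibodies, 1-3 h at room temperature) after a 16 h, 37 C compound treatment of THP-1 cells at 2000 cells/well.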

[8] = Cell Viability - N2a (AID 540); conditions: N2a mouse neuroblastoma cell viability; activity change, negative = cytotoxicity: at 92.2 µM (top of the series);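 further: cells exposed to compound for 40 h at 37 °C; plate controls were DMSO alone for no effect and tamoxifen control for full effect; nearly all actives have a fitted effect of over 45% in size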
Procedure, shortened: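 Cytotoxicity was scored as loss of cellular ATP in N2a cells, a mouse neuroblastoma line. Compounds are applied in a qHTS concentration series for 40 hr at 37 °C.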

[9] = Cellular Toxicity (caspase-3) SK-N-SH (AID 661);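 further: cells exposed to compound for 16 hours; 0% = DMSO basal and 100% = 10 µM staurosporine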
Procedure, shortened: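 Cells were seeded and incubated 5 hr at 37 °C, dosed with compound over a concentration range for 16 hr, then given Caspase-Glo 3/7 reagent for 1 hr at room temperature before luminescence reading.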

[10] = MultiTox-Fluor Cytotoxicity Assay - LYMP1-002 - Dead Cells (AID 960);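 further: 0% = DMSO and 100% = tetraoctylammonium bromide; nearly all actives have a fitted effect of over 60% in size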
Procedure, shortened: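 Cells were plated, rested 5 hr, then treated with compound dilution series for 16 hr at 37 C. After adding substrate reagent and 60 min at room temperature, dead-cell protease fluorescence gave concentration-response curves fitted by the Hill equation.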

[11] = Cell Viability - LYMP2-004 (AID 966);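 further: cells exposed to compound for 24 h; plate controls were DMSO only for no effect and tetraoctylammonium bromide control for full effect; nearly all actives have a fitted effect of over 65% in size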
Procedure, shortened: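 qHTS cytotoxicity: human lymphoblastoid line, 24 hr compound treatment, 37 C, complete medium. Viability read as cellular ATP via luciferase luminescence; tetraoctylammonium bromide served as positive control.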

[12] = target: Glucocorticoid receptor (Homo sapiens) (UniProt P04150); test: qHTS assay for small molecule agonists of glucocorticoid receptor signaling (AID 588532; active means well fitted curve in the direction sought with a large enough effect in the signal ratio, with a control signal flat; the % refers to the signal ratio;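 further: 100% = dexamethasone at 0.1 µM and 0% = DMSO only wells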); conditions: HeLa MMTV-bla, beta-lactamase ratio, agonist, 18 h; active compounds read high; percent of dexamethasone control, DMSO zero
Glucocorticoid receptor (Homo sapiens), sequence (P04150 whole entry, looked up): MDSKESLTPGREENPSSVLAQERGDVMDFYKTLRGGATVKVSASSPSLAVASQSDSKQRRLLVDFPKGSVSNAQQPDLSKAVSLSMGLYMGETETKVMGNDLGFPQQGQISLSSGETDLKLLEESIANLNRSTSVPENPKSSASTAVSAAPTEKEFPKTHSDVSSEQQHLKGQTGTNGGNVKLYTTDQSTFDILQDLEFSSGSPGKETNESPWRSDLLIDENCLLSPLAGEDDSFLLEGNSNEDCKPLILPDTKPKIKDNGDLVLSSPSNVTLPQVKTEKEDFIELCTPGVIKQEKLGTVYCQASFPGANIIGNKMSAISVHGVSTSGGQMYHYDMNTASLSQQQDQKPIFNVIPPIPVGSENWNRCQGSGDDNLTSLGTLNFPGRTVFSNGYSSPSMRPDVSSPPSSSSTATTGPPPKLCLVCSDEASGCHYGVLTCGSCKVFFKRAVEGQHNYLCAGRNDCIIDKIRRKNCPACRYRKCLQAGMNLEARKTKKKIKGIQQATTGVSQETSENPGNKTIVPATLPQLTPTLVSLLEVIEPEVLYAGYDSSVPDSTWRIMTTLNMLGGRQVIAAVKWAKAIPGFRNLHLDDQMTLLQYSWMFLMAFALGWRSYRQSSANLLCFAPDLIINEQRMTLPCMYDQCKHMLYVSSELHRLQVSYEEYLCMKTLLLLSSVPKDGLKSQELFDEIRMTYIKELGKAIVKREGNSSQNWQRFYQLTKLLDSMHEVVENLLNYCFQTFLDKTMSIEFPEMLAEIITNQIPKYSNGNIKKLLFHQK
Procedure, shortened: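 Quantitative HTS using CellSensor MMTV-bla HeLa cells in charcoal/dextran-treated serum; compounds tested up to 92 uM. After 18 h at 37 C, CCF4 dye reported reporter induction.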

[13] = Cell Viability - Mesenchymal (AID 546); conditions: mesenchymal cells viability, qHTS; activity change, negative = cytotoxicity: at 91.7 µM (top of the series);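 further: cells exposed to compound for 40 hours before reading; 0% = DMSO only and -100% = 100 µM tamoxifen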
Procedure, shortened: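 CellTiter-Glo luminescence (intracellular ATP, 20 min room temperature) after 40 hr compound exposure at 37 °C of 1000 glomerulus-derived human kidney mesenchymal cells/well; AC50 values obtained by fitting qHTS concentration-response data to the Hill equation.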

C=CC(C)(CCC=C(C)C)OC(C)=O (centres undefined)
inactive: outcome [1] | outcome [2]

CC(=O)OC1CC2CCC1(C)C2(C)C (centres undefined)
inactive: outcome [3] | activity, negative = inhibition ([4]; parasite line A) 6.76% | activity, negative = inhibition ([4]; parasite line B) 13.6% | Potency (CP192) | Potency (CP194) | Potency (CP201) | Potency (CP291) | Potency (CP305) | Potency (DIV30) | Potency (W2)

C=CC(=C)CCC=C(C)C
inactive: Potency [5] > 92 µM | Potency [6] | Potency [7]

O=C(O)c1ccccc1
inactive: activity change, negative = cytotoxicity [8] 6.89% | outcome [9] | Potency [10] | Potency [11]

CCCCCCCCCCCCCC(=O)O
inactive: Potency [5] > 92 µM | activity change, negative = cytotoxicity [8] -4.4% | Potency [11] | activation [12] -3.49% and -3.58%

COc1ccc(/C=C/c2cc(OC)cc(=O)o2)cc1
inactive: activity change, negative = cytotoxicity [8] -11.5% | Potency [6]
active: Potency [7] 66.8 µM

COc1cc(/C=C/c2ccccc2)oc(=O)c1
inactive: activity change, negative = cytotoxicity [13] -9.29% | outcome [9] | Potency [10] | Potency [11] | activation [12] 1.13% | outcome [1]

CCCCCCCCCCCC(=O)O
inactive: activity change, negative = cytotoxicity [13] -0.623% and 0.657% | outcome [9]
